High-throughput results deposited in PubChem by The Scripps Research Institute Molecular Screening Center.
MITF inh – inhibitors of human MITF; AID 1259374; 650,000 tested, 0.91% active; AlphaScreen MITF homodimerization, bead proximity signal; O75030; inhibition, % at 2.6 µM; in the data active means inhibition above about 50%
TEAD-YAP inh – TEAD-YAP interaction inhibition; HEK-TIYL cells, TEAD-Gal4/YAP UAS-luciferase luminescence; inhibition, % at 9.12 µM; 640,000 tested, 1.4% active; AID 1259422; in the data active means inhibition above about 32%
GPR151 ag – human GPR151 activation; 650,000 tested, 1% active; PathHunter beta-arrestin GPR151 cells, luminescence; activation, % at 11.2 µM; Q8TDV0; in the data active means activation above about 4.9%
Target sequence (Q8TDV0 whole entry, looked up): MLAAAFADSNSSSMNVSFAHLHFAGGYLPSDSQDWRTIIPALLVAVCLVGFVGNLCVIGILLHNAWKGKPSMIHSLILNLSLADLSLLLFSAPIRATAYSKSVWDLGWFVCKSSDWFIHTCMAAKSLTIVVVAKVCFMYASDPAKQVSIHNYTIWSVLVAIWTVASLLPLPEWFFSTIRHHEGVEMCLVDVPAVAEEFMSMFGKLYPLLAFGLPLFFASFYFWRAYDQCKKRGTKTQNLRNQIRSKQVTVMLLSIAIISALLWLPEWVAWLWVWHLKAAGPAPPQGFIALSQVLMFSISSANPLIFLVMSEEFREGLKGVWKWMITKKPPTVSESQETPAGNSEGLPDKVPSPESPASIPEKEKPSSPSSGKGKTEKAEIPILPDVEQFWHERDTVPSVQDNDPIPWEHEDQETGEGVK
FBW7 act – activators of human E3 ligase FBW7 | AlphaScreen FBW7–phospho-cyclin E peptide binding, activator screen | 650,000 tested, 0.13% active | normalized activity (activation), % at 26.1 µM | AID 1259310; in the data active means normalized activity above about 1.9%;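 further: purified mutant Fbw7 with reduced substrate affinity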
A number is an active result; - = inactive. Rows were chosen to be rich in hits. Some 3.4% of all compounds tested hit in one or more screens of this group.

SMILES	MITF inh	TEAD-YAP inh	GPR151 ag	FBW7 act
CC(C)C1CCC(Nc2ncc(-c3cccc(C(=O)NCCN(C)C)c3)n3ccnc23)CC1 (centres undefined)	-	39	-	-
Cc1cc(C)cc(N=Cc2cccc(O)c2O)c1	-	-	-	-
COc1ccc(-c2nc(NCCc3ccc(O)cc3)c3ncn(C(C)C)c3n2)cn1	-	65	-	-
CC1=C(C(=O)Nc2ccccc2)C(c2cccs2)n2c(s/c(=C/c3cc(Br)c(Br)o3)c2=O)=N1 (centres undefined)	-	-	-	-
O=C(Nc1noc2ccccc12)c1c(F)cccc1F	-	57	-	-
CN1CCN(Cc2cc([N+](=O)[O-])c3cccnc3c2O)CC1	76.0	-	-	-
CCc1ccccc1NC(=O)c1ccc(F)c(S(=O)(=O)N2CCN(c3cccc(C)c3)C(C)C2)c1 (centres undefined)	-	34.9	-	-
Cc1cc(/C=N/NC(=O)c2cccc(N(C)C)c2)c(C)n1-c1cc(C(=O)O)cc(C(=O)O)c1	52	-	-	-
c1nc2nc3c(c(Nc4ccc5c(c4)OCCO5)n2n1)CCC3	-	39.8	-	-
Cc1ccc(-c2cn(-c3ccccc3)c3[n+]2CCCS3)cc1	-	68	-	-
COc1ccccc1N1CCN(c2ncc(C(=O)N3CCCC3)c3ccccc23)CC1	-	-	-	-
COCCNCC(=O)N1c2ccccc2Sc2ccccc21	-	-	-	-
Nc1ccc(C(=O)Nc2nc3cc4sc(NC(=O)c5ccc(N)cc5)nc4cc3s2)cc1	-	-	-	6.7
COc1ccc(CC(=O)Nc2ccccc2NC(C)=O)cc1	-	-	-	-
O=C(CSc1cn(CCNC(=O)c2ccc(F)cc2)c2ccccc12)Nc1ccc(Br)cc1	-	-	-	-
Oc1ccccc1CNC1CCN(Cc2ccccc2)CC1	-	-	-	-
CCc1ccc(-c2cn3nc(C)c(C)nc3n2)cc1	-	92	-	-
O=C(Nc1cccc(O)c1)c1cc(-c2cccs2)on1	-	77	-	-
Nc1ccc(-c2cnc3c(Nc4ccc5[nH]ccc5c4)nccn23)cc1	-	68.9	-	-
COc1cccc(N2C[C@@H]3C[C@@H](c4cnn(-c5ccccc5)c4)N4CCC[C@@]34C2=O)c1	-	37	-	-
Cc1ccc(-n2[nH]c(C)c(C=Nc3ccc(C)c(N=Cc4c(C)[nH]n(-c5ccc(C)cc5)c4=O)c3)c2=O)cc1	-	-	-	-
COc1cccc(C2NC(=S)NC(c3ccccc3)=C2C(C)=O)c1 (centres undefined)	-	49.6	-	-
Cc1ccc(N2C(=O)SC(Nc3cccc4ccccc34)C2=O)cc1 (centres undefined)	-	-	-	-
CCn1c(-c2ccccn2)n[nH]c1=S	-	-	-	-
CCOc1ccc(-n2c(-c3ccc(OC)cc3)c[n+]3c2CCCCC3)cc1	-	85	-	-
SMILES	MITF inh	TEAD-YAP inh	GPR151 ag	FBW7 act
Cc1cc(O)cc(O)c1/C=N/NC(=O)c1cc(-c2ccccc2)n[nH]1	-	33	-	-
O=C(Nc1ccc2c(c1)OCCO2)c1ccccc1	-	-	-	-
Cc1ccnc(Nc2nc(-c3ccccn3)cs2)c1	103	73	-	-
Cc1cc(NC(=O)C2Sc3nnc(C)n3NC2c2ccccc2)ccc1Br (centres undefined)	-	-	-	-
CC1=NN(c2cccc(C(=O)O)c2)C(=O)/C1=C\c1ccc(-c2ccc(Cl)c(C(=O)O)c2)o1	74	-	-	-
Cc1ccc(SCC(=O)N2C(C)CCCC2C)cc1 (centres undefined)	-	-	-	-
COc1ccccc1C(=O)Nc1ccc(Nc2cc(-n3ccnc3)ncn2)cc1	-	36.9	-	-
COc1ccc(OC)c(Cn2c(O)c(/C=C3\C=CC=N3)c(=O)[nH]c2=O)c1	-	40	-	-
CCc1ccc(C2(C)SC(NC(C)=O)=NN2C(C)=O)cc1 (centres undefined)	-	-	-	-
Cc1nc2ccccn2c1C(=O)Nc1ccccc1	-	-	-	-
CCOc1ccccc1N1C(=O)NC(=O)/C(=C/c2cccs2)C1=O	-	-	-	-
Cc1c(C(=O)Nc2ccccc2F)sc2ncnc(N3CCN(c4ccccc4)CC3)c12	-	-	-	1.9
Nc1ccc(S(=O)(=O)NCc2ccncc2)cc1	-	-	-	-
CCn1c2ccccc2c2cc(NC(=O)C/C(C)=N/NC(=O)c3ccc(OC)cc3)ccc21	-	-	-	-
COc1ccccc1NC(=O)C1CC(=O)N(c2ccccc2)C1 (centres undefined)	-	-	-	-
O=C1C2C3c4ccccc4C(c4ccccc43)C2C(=O)N1c1ccc(Cl)cc1 (centres undefined)	-	-	-	-
O=C(Nc1ccc(Cl)cc1)c1cc(S(=O)(=O)NCCC2=CCCCC2)ccc1F	-	-	-	-
NC(=O)C1CCN(c2csc3ccccc3c2=O)CC1	-	-	-	-
c1ccc(Nc2nc(Nc3ccc(N4CCOCC4)cc3)c3ncn(-c4ccsc4)c3n2)nc1	-	37	-	-
COCCNC(=O)/C(C#N)=C/c1cc(C)n(-c2sc(C)c(C)c2C#N)c1C	-	51	-	-
CC(=O)c1cccc(-c2cccc(C(N)=O)c2)c1	-	-	-	-
CCN1CCN(CC(O)CN2CCn3c4c(c5cc(C6CCCCC6)ccc53)CCCC42)CC1 (centres undefined)	50.6	-	-	-
O=C1CCC(=O)N1OCCOc1ccc(Cl)cc1Cc1ccccc1	-	-	-	-
CCC(=O)NC(c1ccccc1)c1cc([N+](=O)[O-])c2cccnc2c1O (centres undefined)	84.0	-	-	-
COc1ccc(C(=O)CN2Cc3ccccc3C2=N)cc1OC	-	-	-	-
SMILES	MITF inh	TEAD-YAP inh	GPR151 ag	FBW7 act
CCc1c(C(=O)N/N=C/c2ccc(N(CC)CC)cc2O)nnn1-c1nonc1N	-	41	-	-
CCOc1ccccc1Nc1nnc(SCc2cc(C(C)=O)ccc2OC)s1	-	-	-	-
O=C(O)c1cccc(NC(=O)c2ccc(-c3ccccc3)cc2)c1	-	41.2	-	-
Cc1ccc(C#N)c(SCc2nnc(-c3ccc(Cl)cc3)o2)n1	-	68.2	-	-
CC(=O)Nc1cc2ccccc2oc1=O	-	-	-	-
O=C1C2C3C=CC(CC3)C2C(=O)N1/N=C/c1ccc(-c2ccc(Cl)cc2[N+](=O)[O-])o1 (centres undefined)	-	-	-	-
N=c1sccn1CC(=O)c1ccc2c(c1)OCCO2	-	34.8	-	-
O=C(Nc1ccc(Cl)cn1)c1ccc(C2CCCCC2)cc1	-	40	-	-
C=CCn1c(-c2ccc(C)cc2)csc1=Nc1ccc(NC(C)=O)cc1	-	50	-	-
CN1CCN(C(=O)c2cc(-c3ccc(Br)cc3)on2)CC1	-	-	-	-
CCOC(=O)/C=C/C(=O)Nc1cc(Cl)c(Cl)cc1Cl	-	58	-	-
O=C(COc1cccc(N2C(=O)C3C4C=CC(C5CC45)C3C2=O)c1)c1ccc(Cl)cc1 (centres undefined)	-	39.4	-	-
CC(C)(C)c1ccc(NC(=O)Nc2ccccc2NC(=O)c2ccccn2)cc1	-	68	-	-
Cc1nc2sccn2c1-c1csc(Nc2cccc(O)c2)n1	-	37	-	-
Nc1ccc(-n2ncnc2-c2cccc(-n3ncc4cc(Nc5ccccc5F)ccc43)c2)cc1	-	-	-	-
CC(=O)c1ccc2c(c1)[nH]c1cc(C(C)=O)ccc12	-	46	-	-
Cc1ccc(N=Cc2ccccc2O)cc1F	-	-	-	-
Cc1cc(C(=O)N2CCC(COCc3ccccc3)CC2)c(C)o1	-	-	-	-
Cc1ccc(NC(=O)c2oc(=O)c3ccccc3c2-c2ccccc2)cc1	-	-	-	-
COc1ccc(C(=O)COC(=O)c2ccc3ccccc3c2)c(OC)c1	-	-	-	-
Cc1ccc(C(=O)[C@@H]2[C@@H](c3ccccc3F)C(C#N)(C#N)[C@H]3C=Cc4ccccc4N23)cc1	-	-	-	-
